HT1080 IDH1KD tx: qHTS for induction of synthetic lethality in tumor cells producing 2HG: qHTS for the HT-1080-IDH1KD cell line | HT-1080 IDH1 knockdown viability, ATP luminescence, 48 h | Potency, µM (doses to about 46.1 µM), for inactives: at the highest dose activity, negative = toxicity, most hits filed as cytotoxic | 2% of 360,000 active | AID 686971, 2013;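 note: potency is the fitted concentration of half-maximal effect; 0% = DMSO wells and -100% = cell-free medium wells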
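Luminescent ATP read-out (CellTiter-Glo, 10 min at room temperature) after 48 h compound exposure at 37 °C gave viability of IDH1-knockdown HT-1080 cells. Activity was normalised to DMSO and cell-free wells, then fitted as concentration-response curves.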
TDP1 cell noCPT: qHTS for Inhibitors of human tyrosyl-DNA phosphodiesterase 1 (TDP1): qHTS in cells in absence of CPT | DT40 Tdp1-/- hTDP1 cells, no CPT, ATP luminescence, 48 h | Potency, µM (top dose mostly 46.2 µM), for inactives: at the top dose activity change, negative = growth inhibition, actives largely listed as inhibitors | 15% of 420,000 active | AID 686978, 2013; note: potency is the fitted concentration of half-maximal effect; nearly all actives have a fitted effect of over 55% in size
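Growth kinetics read by CellTiter-Glo luminescence after ≥48 hr at 37 °C. Cells: DT40 Tdp1-/- stably carrying human TDP1, 400 per well, compound exposure in the absence of CPT (DMSO vehicle).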
TDP1 cell CPT: qHTS for Inhibitors of human tyrosyl-DNA phosphodiesterase 1 (TDP1): qHTS in cells in presence of CPT. chicken DT40 Tdp1-/-;hTDP1 cells + 20 nM CPT, ATP luminescence, 48 h. Potency, µM (top dose mostly 46.2 µM), for the others: at the top dose activity change, negative = growth inhibition, usual class: inhibitors. 12% of 420,000 active; note: potency is the fitted concentration of half-maximal effect; nearly all actives have a fitted effect of over 55% in size
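Chicken DT40 Tdp1-/- cells complemented with human TDP1, 400 cells/well, exposed to compounds plus 20 nM camptothecin for at least 48 h at 37 C; viability read as ATP content by CellTiter-Glo luminescence.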
HT1080NT lethal: qHTS for induction of synthetic lethality in tumor cells producing 2HG: qHTS for the HT-1080-NT fibrosarcoma cell line; HT-1080-NT fibrosarcoma viability, CellTiter-Glo ATP luminescence, 48 h; Potency, µM (titrated, usually from 46.1 µM), for inactives: at the highest dose activity, negative = less viability, actives largely listed as cytotoxic; 1.6% of 360,000 active;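 note: NT is the 2HG producing partner of a matched IDH1 knockdown line; potency is the fitted concentration of half-maximal effect; 0% = DMSO-treated cells and -100% = media-only wells without cells; nearly all actives have a fitted effect of over 55% in size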
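Luminescent CellTiter-Glo readout after 48 hours of compound exposure at 37 degrees C defined viability of HT-1080-NT cells. Activity was normalized to DMSO wells and cell-free media wells; concentration-response curves were fitted and assigned curve classes.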
IL-1B inflam inh: qHTS for Inhibitors of Inflammasome Signaling: IL-1-beta AlphaLISA Primary Screen | THP-1 LPS/ATP IL-1B secretion, AlphaLISA, 16 h; active compounds read low | activity change, % at 57.5 µM | 4.7% of 360,000 active | AID 743279, 2014; in the data active = activity change below about -50%; inconclusive = mostly about -30% to -49%
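THP-1 cells pretreated 1 hr with compounds (up to 57.5 uM final), then stimulated with LPS (250 ng/mL final) plus ATP (1.25 mM final); secreted IL-1B measured by AlphaLISA after 16 hr, decreased signal indicating inhibition.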
* marks the source's active call; other numbers are inactive results; i = inactive; ? = inconclusive; . = no result given. Shown are actives, neighbours in structure and some others; about 19% of the full set was active somewhere. Unless noted, calls come from the whole dose curve; as a rule, active = well fitted curve in the direction sought with a large enough effect; inconclusive = small, poorly fitted or top-dose-only effect, or another doubt; inactive = no such curve, though single readings can be large; an effect the other way counts as inactive or inconclusive. Unless noted, % is set by controls: 0 for no effect and ±100 for the full control effect.

SMILES	HT1080 IDH1KD tx	TDP1 cell noCPT	TDP1 cell CPT	HT1080NT lethal	IL-1B inflam inh
COc1cccc(C=O)c1OCCCOc1cccc2cccnc12	?	20.6µM*	?	?	14.0
Cc1cccc(S(=O)(=O)N(C)C[C@H]2OCc3cnnn3CCCC(=O)N([C@H](C)CO)C[C@H]2C)c1	4.7%	5.5%	1.7%	-0.2%	-12.1
COc1cc(=O)n2c(c1C(=O)N(C)Cc1cscn1)CCN(C(=O)c1ccc(C)c(C)c1)CC2	.	-2.9%	6.8%	.	.
C[C@H]1CN([C@@H](C)CO)C(=O)c2cc(-c3ccccc3F)cnc2O[C@@H]1CN(C)C(=O)NC1CCCCC1	-3.1%	?	?	-2.7%	-11.2
CCCc1nc2ccccc2c(C(=O)OCC(=O)Nc2ccc(S(=O)(=O)N3CCOCC3)cc2)c1CC	10µM*	16.4µM*	16.4µM*	?	-66.7*
CCOC(=O)N1CCC(n2c(SCC(=O)NCc3ccco3)nc3ccsc3c2=O)CC1	-2.7%	18.4µM*	23.1µM*	7.8%	32.6
CCCCNCCCOc1cccc(Cl)c1Cl	?	?	14.6µM*	?	-63.8*
CCC12CN3CC(CC)(CN(C1)C3c1c[nH]c3ccccc13)C2=O (configuration not stated)	.	16.4µM*	-84.7%	.	.
N#Cc1ccc(NC(=S)NC(=O)C2CC2)cc1	-3.5%	?	0.5%	-1.9%	6.2
O=C(Nc1ccc(F)c(F)c1)C(c1ccccc1)N1Cc2ccccc2C1=O (configuration not stated)	.	-22.5%	?	.	.
Cc1ccc(Cn2cc(CCC(=O)NCC(C)c3ccccc3)c3ccccc32)cc1 (configuration not stated)	.	16.4µM*	?	.	.
CCOC(=O)N1CCC(n2c(SCC(=O)c3ccccc3)nc3ccsc3c2=O)CC1	10.5%	2.91µM*	2.59µM*	0.6%	-15.6
Cc1ccc(-c2c(CN3CCN(c4cccc(C)c4)C(C)C3)csc2C)cc1 (configuration not stated)	.	16.4µM*	?	.	.
COc1ccc(NC(=O)CS(=O)(=O)Cc2ccccc2)c([N+](=O)[O-])c1	-2.6%	-5.6%	-0.3%	-6.8%	-9.7
COc1ccc2cc(/C=N/O)c(Cl)nc2c1	-9.0%	?	-15.4%	-16.3%	-15.8
CC(=O)Nc1ccc2c(c1)nc1n2CCN(C2CCCCC2)C1	21.6%	4.1%	5.7%	16.7%	13.9
COc1ccc(-c2nc(Cn3c(SCc4ccc(C)cc4)nc4cccnc43)c(C)o2)cc1OC	.	?	5.17µM*	.	.
CCCCCCN1C[C@H](n2cc(-c3ccc(F)cc3)nn2)[C@@H](O)C[C@@H]1c1ccc(OC)cc1	-3.8%	?	?	1.9%	-0.6
CN(C(=O)CSc1ncnc2sccc12)c1c(N)n(Cc2ccccc2)c(=O)[nH]c1=O	12.5%	5.8%	-3.8%	-0.9%	10.3
COc1ccc(CCNC(=O)c2cc3c(=O)n(C)c4ccccc4c3s2)cc1OC	.	?	-6.9%	.	.
O=C(CC1(O)C(=O)Nc2ccc(Br)cc21)c1ccc2c(c1)OCO2 (configuration not stated)	-13.6%	?	25.9µM*	-6.6%	48.1
Cc1cccc(-n2ncc(C(=O)N3CCOCC3)c2C2CCN(C(=O)OC(C)(C)C)CC2)c1	.	-6.8%	-10.7%	.	.
COc1ccc(-n2c(C)cc(C(=O)Cn3nc(C(=O)O)c4ccccc4c3=O)c2C)cc1	-16.4%	16.4µM*	?	-10.0%	0.0
COc1cc(C2C(C#N)=C(N)Oc3cc(O)ccc32)cc2c1OCO2 (configuration not stated)	20.6µM*	?	?	?	40.6
CCN(CC)S(=O)(=O)c1ccc(C(=O)Nn2cnnc2)cc1	20.5%	30.9%	-2.9%	6.5%	42.4
SMILES	HT1080 IDH1KD tx	TDP1 cell noCPT	TDP1 cell CPT	HT1080NT lethal	IL-1B inflam inh
COc1ccc(C(C(=O)NC2CCCCC2)N(C(=O)c2ccco2)c2ccccc2OC)cc1 (configuration not stated)	?	16.4µM*	?	-26.9%	-20.0
COc1ccc(C(=O)N2CCOC2CNC(=O)C(=O)NCCc2ccc(OC)c(OC)c2)cc1 (configuration not stated)	0.8%	1.9%	2.4%	10.5%	0.0
O=C(/C=C/c1ccccc1)NNC1=NS(=O)(=O)c2ccccc21	-14.9%	-2.7%	2.5%	2.5%	1.2
Cc1ccc(S(=O)(=O)CC(=O)Nc2cc(C)on2)cc1	7.6%	16.2%	0.3%	-1.3%	20.2
CCOC(=O)C1C(C(=O)OC)=C(c2ccc(OC)cc2)c2ccccc2N1S(=O)(=O)C(F)(F)F (configuration not stated)	-1.1%	16.4µM*	?	2.8%	-20.2
CCOC(=O)CSc1nc2ccccc2c(=O)n1CCC(=O)NCCc1ccc(OC)c(OC)c1	0.7%	-20.0%	-7.0%	-0.6%	-3.4
Nn1c(Nc2ccccc2)nc2sc3c(c2c1=O)CCC3	?	2.91µM*	1.03µM*	?	-2.2
COC(=O)c1ccc(/C=C/c2ccc3cccc(OC(C)=O)c3n2)cc1	?	20.6µM*	18.4µM*	-25.7%	13.0
COc1ccc(-c2nc3cnccn3c2Nc2ccc(C)cc2)cc1	3.5%	14.6µM*	14.6µM*	-6.6%	89.1
COC(=O)c1ccc(C)c(NC(=O)CCNC(=O)c2ccc([N+](=O)[O-])cc2)c1	10.0%	-9.1%	-13.3%	4.7%	9.9
CCOc1ccc(C(=O)OCC(=O)N(Cc2ccccc2)Cc2ccccc2)cc1OC	-9.0%	?	20.6µM*	-11.9%	-4.4
CNC(=O)Cn1nc(-c2ccc(C)cc2)c2ccccc2c1=O	-11.3%	14.6µM*	?	-12.1%	23.8
COc1cc([N+](=O)[O-])ccc1NC(=O)CSc1nncn1-c1cccnc1	-2.2%	0.517µM*	?	0.2%	10.2
Cc1ccc(C)c2[nH]c(=O)c(CN(Cc3ccc4c(c3)OCO4)Cc3nnnn3Cc3ccco3)cc12	-28.7%	?	?	?	-60.2*
CC(C)COC(=O)N(C)C[C@H]1OCc2cnnn2CCCC(=O)N([C@H](C)CO)C[C@@H]1C	0.4%	13.1%	-19.8%	-2.9%	13.8

High-throughput results: PubChem BioAssay, National Center for Advancing Translational Sciences (NCATS)
